Activity calls are given as the source filed them.
Tests used:
Albumin (Bos taurus) = Albumin (Bos taurus) (UniProt P02769); assay: compounds binding labelled BSA control protein – biochemical, small-molecule microarray, Alexa647 label, 635/667 nm fluorescence, artefact control for SMM control protein annotation, profiling panel (AID 1118); settings: BSA-A647 binding, fluorescence 635 nm, higher = more signal;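 also: score merges 667 nm emission intensity and signal-to-noise per printed compound spot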
Albumin (Bos taurus), sequence (P02769 whole entry, looked up): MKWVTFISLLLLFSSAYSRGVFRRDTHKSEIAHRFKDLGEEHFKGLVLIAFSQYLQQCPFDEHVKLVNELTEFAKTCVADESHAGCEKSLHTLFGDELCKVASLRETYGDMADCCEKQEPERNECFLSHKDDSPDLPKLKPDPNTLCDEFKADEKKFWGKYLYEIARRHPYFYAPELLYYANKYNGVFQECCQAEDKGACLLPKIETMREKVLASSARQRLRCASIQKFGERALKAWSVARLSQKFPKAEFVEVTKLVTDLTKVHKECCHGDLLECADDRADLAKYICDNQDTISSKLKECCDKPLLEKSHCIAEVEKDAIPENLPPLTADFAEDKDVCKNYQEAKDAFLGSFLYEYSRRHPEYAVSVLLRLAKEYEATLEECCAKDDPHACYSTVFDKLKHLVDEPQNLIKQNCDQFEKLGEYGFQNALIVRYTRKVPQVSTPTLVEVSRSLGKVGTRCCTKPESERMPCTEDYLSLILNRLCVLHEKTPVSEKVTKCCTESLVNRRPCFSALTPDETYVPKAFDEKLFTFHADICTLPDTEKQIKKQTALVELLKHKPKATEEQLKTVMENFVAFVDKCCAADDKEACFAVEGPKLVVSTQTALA

[1] = probe aXIP binding to arrayed compounds – biochemical, NeuroSMM set, 635/667 nm fluorescence, primary screen (AID 1119); settings: small-molecule microarray, higher = more signal, called active from +8 up or from −8 down;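 also: probe is the protein aXip251-270 applied at 1 µg/mL to compound-printed slides; binding of probe to printed compounds measured as 667 nm fluorescence plus signal to noise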
[2] = probe aNOTCH3 binding on compound microarray – biochemical, small-molecule microarray, 635/667 nm fluorescence, primary screen (AID 1120); settings: higher = more signal;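 also: probe is a biotin-tagged antibody raised against NOTCH3 rather than NOTCH3 protein; score merges spot fluorescence near 667 nm with spot signal to noise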
[3] = probe aNOTCH2 binding on compound microarray – biochemical, small-molecule microarray, 635/667 nm fluorescence, primary screen (AID 1121); settings: higher = more signal;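 also: score merges feature fluorescence read at 667 nm with its signal to noise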
[4] = molecular target: Carbonic anhydrase 2 (Homo sapiens) (UniProt P00918); assay: compounds binding carbonic anhydrase 2 – biochemical, small-molecule microarray, Alexa647-labelled CAII, profiling panel (AID 1122); settings: CAII-A647 binding fluorescence, higher = more signal
[5] = COS7 lysate on small-molecule microarray, probe aHis, 635 nm (AID 1123); settings: COS7 cell lysate, fluorescence, higher = more signal;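 also: z-score combines 667nm fluorescence intensity with signal-to-noise per printed compound spot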
[6] = probe aLAP1 signal on lysate-treated microarray – cell lysate, small-molecule microarray, COS7 lysate, primary screen (AID 1124); settings: probe aLAP1, fluorescence, higher = more signal;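 also: lysate comes from COS7 cells expressing LAP1 and is applied at 0.3 µg/mL; score merges spot fluorescence near 667 nm with signal-to-noise over triplicate slides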
Sam68 (KHDRBS1) = assay: compounds binding KHDRBS1 protein – biochemical, small-molecule microarray, 635 nm fluorescence, primary screen (AID 1125); settings: higher = more signal;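 also: score merges 667 nm channel intensity with signal to noise over triplicate slides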
[7] = tested on: Chordin-like protein 2 (CHRDL2); assay: compounds binding chordin-like 2 – biochemical, small-molecule microarray, 635 nm fluorescence, primary screen (AID 1126); settings: fluorescence 635 nm, higher = more signal;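 also: printed compound slides probed with Chrdl2 protein at 4 µg/mL for 1 h at 4 C; score merges 667 nm emission intensity with signal to noise over three replicate slides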
[8] = molecular target: Concanavalin-A (Canavalia ensiformis) (UniProt P02866); assay: compounds binding concanavalin A lectin – biochemical, small-molecule microarray, Alexa647 label, 635 nm, artefact control for SMM control protein annotation, primary screen (AID 1127); settings: ConA-A647 binding fluorescence, higher = more signal;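 also: z combines 667 nm emission intensity with signal-to-noise across three replicate slides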
Concanavalin-A (Canavalia ensiformis), sequence (P02866 whole entry, looked up): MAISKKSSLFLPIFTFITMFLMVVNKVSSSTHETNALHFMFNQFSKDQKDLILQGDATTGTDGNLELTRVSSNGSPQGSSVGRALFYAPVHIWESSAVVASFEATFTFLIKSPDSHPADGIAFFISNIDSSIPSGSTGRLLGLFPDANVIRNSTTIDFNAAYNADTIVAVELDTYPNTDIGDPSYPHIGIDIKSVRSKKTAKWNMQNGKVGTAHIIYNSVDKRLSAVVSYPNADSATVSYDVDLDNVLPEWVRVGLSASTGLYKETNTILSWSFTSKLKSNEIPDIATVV

[9] = compounds binding Alexa647 anti-His antibody – biochemical, small-molecule microarray, 635 nm fluorescence, artefact control for SMM control protein annotation, primary screen (AID 1128); settings: higher = more signal;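 also: score merges feature fluorescence with signal-to-noise for each printed compound spot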
[10] = tested on: Human papillomavirus type 1a E7 protein (residues 1-88); assay: HPV1a E7 small-molecule binders, primary screen, biochemical, small-molecule microarray, residues 1-88, 635 nm (AID 1129); settings: small-molecule microarray binding, fluorescence 635 nm; higher = more signal
[11] = molecular target: Focal adhesion kinase 1 (Homo sapiens) (UniProt Q05397); assay: PTK2 protein binding on printed compound slides – biochemical, small-molecule microarray, 635/667 nm fluorescence, BSA, DTT, primary screen (AID 1130); settings: 635 nm fluorescence, higher = more signal;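 also: composite of spot emission at 667 nm and signal to noise over triplicate slides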
Focal adhesion kinase 1 (Homo sapiens), sequence (Q05397 whole entry, looked up): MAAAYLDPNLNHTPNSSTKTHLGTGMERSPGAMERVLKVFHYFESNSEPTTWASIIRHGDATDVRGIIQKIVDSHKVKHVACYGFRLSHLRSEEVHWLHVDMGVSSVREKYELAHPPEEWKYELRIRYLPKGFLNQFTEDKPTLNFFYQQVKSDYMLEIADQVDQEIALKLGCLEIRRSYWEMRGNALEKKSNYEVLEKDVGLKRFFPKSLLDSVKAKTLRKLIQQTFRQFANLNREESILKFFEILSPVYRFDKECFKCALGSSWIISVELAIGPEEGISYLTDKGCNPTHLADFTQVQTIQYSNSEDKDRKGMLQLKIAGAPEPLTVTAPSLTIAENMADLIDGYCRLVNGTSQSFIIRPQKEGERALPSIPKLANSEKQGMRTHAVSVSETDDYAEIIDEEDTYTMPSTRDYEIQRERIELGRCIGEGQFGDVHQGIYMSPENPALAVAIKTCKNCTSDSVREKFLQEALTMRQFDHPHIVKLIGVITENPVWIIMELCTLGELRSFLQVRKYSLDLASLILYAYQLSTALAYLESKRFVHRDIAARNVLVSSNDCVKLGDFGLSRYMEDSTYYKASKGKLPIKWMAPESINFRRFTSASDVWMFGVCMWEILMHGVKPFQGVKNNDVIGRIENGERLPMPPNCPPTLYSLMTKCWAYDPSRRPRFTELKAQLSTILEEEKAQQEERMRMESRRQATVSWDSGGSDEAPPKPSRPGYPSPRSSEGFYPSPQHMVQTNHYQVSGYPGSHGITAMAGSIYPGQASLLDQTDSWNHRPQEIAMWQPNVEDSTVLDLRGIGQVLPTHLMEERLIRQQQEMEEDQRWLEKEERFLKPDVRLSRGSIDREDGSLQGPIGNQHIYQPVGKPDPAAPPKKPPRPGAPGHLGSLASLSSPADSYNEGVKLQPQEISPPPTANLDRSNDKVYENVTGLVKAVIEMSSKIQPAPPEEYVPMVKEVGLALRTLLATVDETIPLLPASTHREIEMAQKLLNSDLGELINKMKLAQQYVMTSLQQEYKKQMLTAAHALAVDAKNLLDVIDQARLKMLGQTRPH

[12] = tested on: Fibrinogen (Alexa647-labelled); assay: Alexa647-fibrinogen binding to printed small molecules – biochemical, small-molecule microarray, 635/667 nm fluorescence, artefact control for SMM control-protein annotation, profiling panel (AID 1131); settings: fibrinogen-A647 binding fluorescence, higher = more signal;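 also: z-score merges 667 nm fluorescence with per-spot signal-to-noise over triplicate slides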
[13] = molecular target: Follistatin (Homo sapiens) (UniProt P19883); assay: FST protein binding to printed compounds – biochemical, small-molecule microarray, 635/667 nm fluorescence, primary screen (AID 1132); settings: 635 nm fluorescence, higher = more signal
Follistatin (Homo sapiens), sequence (P19883 whole entry, looked up): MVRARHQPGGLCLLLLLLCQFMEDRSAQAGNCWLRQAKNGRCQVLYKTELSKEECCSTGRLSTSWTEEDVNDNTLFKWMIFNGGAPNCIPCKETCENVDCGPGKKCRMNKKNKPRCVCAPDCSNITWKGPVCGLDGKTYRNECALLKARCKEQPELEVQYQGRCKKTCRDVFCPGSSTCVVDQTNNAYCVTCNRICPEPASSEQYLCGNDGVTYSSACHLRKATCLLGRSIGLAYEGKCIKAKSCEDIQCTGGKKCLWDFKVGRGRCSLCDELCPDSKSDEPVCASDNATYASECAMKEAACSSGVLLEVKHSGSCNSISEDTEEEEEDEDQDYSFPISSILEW

[14] = molecular target: Fibroblast growth factor 2 (Homo sapiens) (UniProt P09038); assay: basic fibroblast growth factor binding to printed compounds – biochemical, small-molecule microarray, 635/667 nm fluorescence, primary screen (AID 1133); settings: FGF2, fluorescence 635/667, higher = more signal
Fibroblast growth factor 2 (Homo sapiens), sequence (P09038 whole entry, looked up): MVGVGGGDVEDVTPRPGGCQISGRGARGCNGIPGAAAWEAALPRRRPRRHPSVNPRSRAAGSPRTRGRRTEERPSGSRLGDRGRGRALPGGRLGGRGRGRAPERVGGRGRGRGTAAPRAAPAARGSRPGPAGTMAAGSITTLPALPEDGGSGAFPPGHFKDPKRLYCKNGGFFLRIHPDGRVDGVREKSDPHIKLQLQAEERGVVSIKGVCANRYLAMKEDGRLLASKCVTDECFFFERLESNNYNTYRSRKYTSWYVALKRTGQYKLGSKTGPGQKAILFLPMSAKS

[15] = JC-1 mitochondrial potential readout, lung cancer cells – cell-based, A549, JC-1 fluorescence, basal, 24 h, 100 nL, profiling panel (AID 1138); settings: higher = more signal;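 also: A549 lung adenocarcinoma cells under basal conditions with no added stimulus; test concentration not given here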
Lefty1 = Lefty1 protein binding to printed compounds – biochemical, small-molecule microarray, 635/667 nm fluorescence, primary screen (AID 1139); settings: fluorescence 635/667, higher = more signal
[16] = tested on: wheat germ agglutinin (Triticum aestivum), Alexa647-labelled; assay: Alexa647-WGA lectin binding to printed small molecules – biochemical, small-molecule microarray, 635/667 nm fluorescence, artefact control for SMM control-protein annotation, profiling panel (AID 1140); settings: WGA-A647 binding, 635 nm fluorescence, higher = more signal;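 also: score merges 667 nm feature emission with signal to noise over triplicate slides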
[17] = molecular target: Luciferin 4-monooxygenase (Photinus pyralis) (UniProt P08659); assay: inhibition of purified Photinus pyralis luciferase – biochemical, luminescence, purified enzyme, 2006 set, primary screen (AID 1141); settings: purified firefly luciferase, SteadyGlo luminescence, 30 min; higher = more signal, called active from +8 up or from −8 down;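 also: cell-free assay with purified firefly luciferase at 100 ng per well in PBS; test concentration not given here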
Luciferin 4-monooxygenase (Photinus pyralis), sequence (P08659 whole entry, looked up): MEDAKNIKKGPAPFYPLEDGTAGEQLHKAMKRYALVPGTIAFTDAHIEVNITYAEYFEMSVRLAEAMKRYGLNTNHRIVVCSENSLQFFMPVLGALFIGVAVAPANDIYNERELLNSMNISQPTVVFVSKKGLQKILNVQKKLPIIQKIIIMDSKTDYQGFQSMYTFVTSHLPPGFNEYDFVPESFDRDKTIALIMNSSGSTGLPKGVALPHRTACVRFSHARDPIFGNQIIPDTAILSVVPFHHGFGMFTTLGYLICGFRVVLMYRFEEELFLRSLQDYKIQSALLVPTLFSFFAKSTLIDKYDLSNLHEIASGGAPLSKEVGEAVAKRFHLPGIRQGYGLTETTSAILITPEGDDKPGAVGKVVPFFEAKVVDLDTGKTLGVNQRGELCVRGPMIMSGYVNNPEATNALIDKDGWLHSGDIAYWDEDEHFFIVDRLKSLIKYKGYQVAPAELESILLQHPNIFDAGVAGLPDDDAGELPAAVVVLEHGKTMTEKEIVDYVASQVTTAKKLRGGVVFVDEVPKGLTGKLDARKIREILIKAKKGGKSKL

C=CCC(OC(C)=O)[C@@H]1[C@@H](N(Cc2cc3ccccc3o2)C(=O)c2ccc(-c3ccccc3)cc2)c2cc(OCCCO)ccc2N1C(=O)c1ccc(-c2ccccc2)cc1 (stereo not given in full)
composite z-score (Albumin (Bos taurus)): 0.327
composite Z-score [1]: -0.474 (inactive)
composite z-score [2]: 0.061
composite z-score [3]: -0.148
composite z-score [4]: 0.301
composite z-score [5]: 0.568
composite z-score [6]: 0.0482
composite z-score (Sam68 (KHDRBS1)): -0.19
composite z-score [7]: -0.333
composite z-score [8]: -0.395
composite z-score [9]: -0.853
composite z-score [10]: -0.43
composite z-score [11]: 0.25
composite z-score [12]: -0.796
composite z-score [13]: 0.227
composite z-score [14]: -0.109
z-score [15]: 2.56
composite z-score (Lefty1): -0.147
composite z-score [16]: -0.316
z-score [17]: -1.02 (inactive)

C=CCN1C(=O)[C@@]2(O[C@@H](CCO)[C@H]([Si](C)(C)c3ccc(OC)cc3)[C@H]2C)c2cc(N3C(=O)c4cccc5cccc3c45)ccc21
composite z-score (Albumin (Bos taurus)): 0.691
composite Z-score [1]: -0.159 (inactive)
composite z-score [2]: 0.0425
composite z-score [3]: -0.0956
composite z-score [4]: 0.355
composite z-score [5]: 0.964
composite z-score [6]: 1.13
composite z-score (Sam68 (KHDRBS1)): 0.897
composite z-score [7]: -0.487
composite z-score [8]: 1.06
composite z-score [9]: 2.09
composite z-score [10]: 1
composite z-score [11]: 0.617
composite z-score [12]: 0.302
composite z-score [13]: -0.233
composite z-score [14]: -0.145
z-score [15]: -0.456
composite z-score (Lefty1): -0.272
composite z-score [16]: 0.525
z-score [17]: -1.53 (inactive)

CO[C@H]1O[C@H](CO)[C@@H](OC(=O)Nc2ccccc2)[C@H](OC(=O)Nc2ccccc2-c2ccccc2)[C@H]1OC(=O)Nc1ccccc1-c1ccccc1
composite z-score (Albumin (Bos taurus)): 0.925
composite Z-score [1]: 0.563 (inactive)
composite z-score [2]: -0.0903
composite z-score [3]: -0.103
composite z-score [4]: 0.556
composite z-score [5]: 1.63
composite z-score [6]: 0.463
composite z-score (Sam68 (KHDRBS1)): 1.3
composite z-score [7]: -0.159
composite z-score [8]: 1.19
composite z-score [9]: 2.03
composite z-score [10]: 1.23
composite z-score [11]: 1.17
composite z-score [12]: 0.903
composite z-score [13]: 0.754
composite z-score [14]: 0.292
z-score [15]: -1.05
composite z-score (Lefty1): 0.601
composite z-score [16]: 1.19
z-score [17]: -0.864 (inactive)

CO[C@H]1O[C@H](CO)[C@@H](OC(=O)Nc2ccccc2)[C@H](OC(=O)Nc2ccccc2-c2ccccc2)[C@@H]1OC(=O)Nc1ccccc1-c1ccccc1
composite z-score (Albumin (Bos taurus)): 0.903
composite Z-score [1]: -0.0038 (inactive)
composite z-score [2]: 0.224
composite z-score [3]: -0.094
composite z-score [4]: 0.419
composite z-score [5]: 1.9
composite z-score [6]: 0.381
composite z-score (Sam68 (KHDRBS1)): 1.3
composite z-score [7]: -0.138
composite z-score [8]: 1.19
composite z-score [9]: 2.82
composite z-score [10]: 1.22
composite z-score [11]: 1.11
composite z-score [12]: 0.976
composite z-score [13]: 1.07
composite z-score [14]: 0.478
z-score [15]: 0.458
composite z-score (Lefty1): 0.36
composite z-score [16]: 1.26
z-score [17]: -1.24 (inactive)

— PubChem BioAssay
